About 83,000 compounds went through this panel and 20% of them were active in at least one assay; those are over-represented in the sample as a whole.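 How to read the values: 0–100, growth inhibition (40 = 60% inhibited); 0, no net growth; -100 to 0, cell death (-40 = 40% of starting cells died; -100 = all dead).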 A number with no mark means an inactive call. Active and inactive are the calls of the source.
tested on: HCC-2998 colon; experiment: NCI-60 one-dose screen, 48 h (100 = growth as untreated, 0 = no growth, -100 = all killed); details: 10 µM unless noted
Protocol: Growth inhibition of the HCC-2998 human tumor cell line is measured as a screen for anti-cancer activity. Cells are grown in 96 well plates and exposed to the test compound for 48 hours. Compounds are tested at a single concentration, which is 10^-5 M for most compounds. The reported endpoint is percent growth (GI% or GIPRCNT), where numbers from 0 - 100% represent growth inhibition, and numbers from -100% - 0 represent cell death. For example, a value of 40 represents 60% growth inhibition. A value of 0 means no net growth occurred over the course of the experiment. A value of -40 indicates 40% of cells at the beginning of the experiment died by the end of the experiment. A value of -100 means all cells are dead at the end of the experiment.
NCI-60 Human Tumor Cell Lines Screen was performed using the standard one-dose NCI protocol, which is described in more detail at https://dtp.cancer.gov/discovery_development/nci-60/default.htm.
Compounds with GIPRCNT values below 10 were considered active. Activity score was based on GIPRCNT using the following formula: […]
Score is 0 for GIPRCNT values of 100 or above, 50 for GIPRCNT values of 0, and 100 for GIPRCNT values of -100.

Going from `Cc1nn(-c2cc(NC3CCC(O)CC3)c3c(=O)[nH]c(CCC(F)(F)F)cc3c2)c2c1C(=O)CC(C)(C)C2` (stereo not given) to `CCN(CC)CCN1C(=O)c2c(c(C)c3c(oc4ccc(OC)cc43)c2C)C1=O`, the growth rises from 10.9% to 100%.

Compared with `N#C/C(=C\c1cn(Cc2ccccc2)c2ccccc12)C(=O)Nc1ncc(Cc2ccccc2Cl)s1`, `O=C(Cc1ccc(NC(=O)c2cccc(Cl)c2)cc1)NCc1ccccc1` is higher in growth: 58.4% for the first, 73.3% for the second.

First: Cc1ccc(NC(=O)Cn2c(Br)nc3c2c(=O)n(C)c(=O)n3C)cc1
Second: COc1cc2nc3sc(C(=O)Nc4ccc(C(=O)OC(C)C)cc4)c(C(=O)Nc4ccc(Cl)cc4C)n3c(=O)c2cc1OC
The growth of the first is higher: 83.7% for the first, 20.5% for the second.

Compared with `O=C(Nc1ncccc1OCc1ccccc1)NC1CCCCCC1`, `O=C1NC(=O)/C(=C/c2c(-c3ccccc3)nc3sc(COc4ccccc4)nn23)S1` is higher in growth: 105% for the first, 107% for the second.

First: COC(=O)CC[C@@H]1O[C@@H](c2ccc(F)cc2)[C@@H](O)[C@H]1O
Second: CCOC(=O)c1nn(CC(O)c2ccccc2)c(NC(=O)Nc2cccc(F)c2)c1C (stereo not given)
The growth of the first is higher: 99.6% for the first, 98.3% for the second.

Going from `CCOC(=O)c1cnc2c(N=Nc3ccc(OC)cc3)c(N)nn2c1N` to `COc1cccc(CNc2c3ccccc3nc3ccccc23)c1`, the growth falls from 106% to 39.3%.

First: COc1ccc(-c2n[nH]c(=O)c3nc(NC(=S)Nc4ccc(Oc5ccccc5)cc4)sc23)cc1
Second: O=C(Nc1cnc(Nc2ccc(N3CCOCC3)nc2)nc1Oc1ccc(C(F)(F)F)cc1)c1ccncc1
The growth of the first is lower: 105% for the first, 110% for the second.

First: O=C1/C=C/[C@@H](O)[C@@H]2C[C@@H](O)C[C@H]2/C=C/CCC[C@@H](O)CCO1
Second: C[C@@H]1O[C@@H](O[C@@H]2C[C@H](c3ccc4c(c3O)C(=O)C3=C(C4=O)[C@@]4(O)C(=O)C[C@](C)(O)C[C@@]4(O)C=C3)O[C@H](C)[C@H]2O)CC[C@@H]1O[C@H]1C[C@@H](O)[C@H](O)[C@@H](C)O1
The growth of the first is lower: 100% for the first, 103% for the second.

Compared with `C=C(C)[C@@H]1CCC[C@]2(C(=O)O)CC[C@]3(C)[C@@H](CC[C@@H]4[C@@]5(C)C/C(=C/c6ccncc6)C(=O)C(C)(C)[C@@H]5CC[C@]43C)[C@@H]12`, `C/C=C(\C)C(=O)N[C@H]1C(O)C[C@]2(C)C3CC[C@@]4(C)C(CC[C@@H]4C(C)N(C)C)C3CCC2C1O` (stereo not given in full) is higher in growth: 23.8% for the first, 59.7% for the second.

First: COc1cccc(C(=O)NNc2nc(Cl)nc(Cl)n2)c1
Second: COc1ccc(C(=O)/C=C/c2ccc(N3CCCCC3)cc2)cc1OC
The growth of the first is lower: 95.2% for the first, 107% for the second.

First: CC1(C)OB(O)c2cc(-c3nc4ccc5[nH]ncc5c4c4c3CCCC4)ccc21
Second: O=c1c2c3c(sc2n2c(-c4cc(-c5ccccc5)no4)nnc2n1Cc1ccccc1)CCCC3
The growth of the first is lower: 82.9% for the first, 101% for the second.

Going from `CCCCCCCCCCCCCOC(=O)c1c(C)[nH]c(/C=C2\N=C(c3ccc[nH]3)C=C2OC)c1C` to `CCCCNC(=O)Oc1ccc(/C(=C(/C)Cc2ccc(OC)cc2)c2ccc(OCCN3CCCCCC3)cc2)cc1`, the growth rises from 22.8% to 83.8%.

Going from `Fc1ccc(Cn2cc(CSc3nc4ccccc4o3)nn2)cc1` to `Nc1nc(N)c2c(n1)NC(c1ccc(Cl)cc1)C1CCc3ccccc3C1=N2` (stereo not given), the growth falls from 109% to 75.6%.

Going from `O=C(N/N=C\c1cccc([N+](=O)[O-])c1)N/N=C/c1cccc([N+](=O)[O-])c1` to `O=[N+]([O-])c1cc(NS(=O)(=O)c2ccccc2)ccc1NS(=O)(=O)c1ccccc1`, the growth falls from 109% to 99.3%.

Compared with `O=C(NCc1cccc(CNC(=O)Nc2nc3ccccc3[nH]2)c1)Nc1nc2ccccc2[nH]1`, `[2H]C([2H])([2H])Oc1ccc(F)cc1/C=C/C(=O)/C=C(/C=C/c1cc(F)ccc1OC([2H])([2H])[2H])OB(F)F` is higher in growth: 17.9% for the first, 114% for the second.

First: CC/C=C\C[C@H](O)C/C=C1/C(=O)C=C[C@@H]1C/C=C\CCCC(=O)O
Second: COc1ccc(/C=C/C(c2cc(OC)c(OC)c(OC)c2)n2ccnc2)cc1O (stereo not given)
The growth of the first is lower: 57.7% for the first, 77% for the second.

`C#Cc1cccc(Nc2nc(C)nc3cc(NC(=O)CCl)ccc23)c1` was tested, and the growth was -88.1% (active).
`O=C1/C(=C/c2ccccc2F)CN(C(=O)C(Cl)Cl)C/C1=C\c1ccccc1F` was tested, and the growth was -76.9% (active).
For `Cc1ccc(/C=C(\C#N)n2nnc3cc(F)c(F)cc32)cc1`, the growth was -10.6% (active).
`N#CSc1c[nH]c2cccc(/C=C/C(=O)/C=C(O)/C=C/c3cccc4[nH]cc(SC#N)c34)c12` was tested, and the growth was -57.8% (active).
For `Cc1ccc(-c2nc(-c3cn(C)c4ncccc34)cs2)cc1`, the growth was -67.9% [100 µM] (active).
For `N#C/C(=C\c1ccc([N+](=O)[O-])cc1)n1nnc2cc(F)c(F)cc21`, the growth was -56.2% (active).
With `CC1(C)[C@@H](O[C@@H]2OC[C@@H](O[C@@H]3O[C@H](CO)[C@@H](O)[C@H](O)[C@H]3O[C@@H]3OC[C@@H](O)[C@H](O)[C@H]3O)[C@H](O)[C@H]2O[C@@H]2O[C@H](CO)[C@@H](O)[C@H](O)[C@H]2O)CC[C@]2(C)[C@H]3CC[C@]45OC[C@@]6(CC[C@](C)(C=O)C[C@H]64)[C@H](O)C[C@@]5(C)[C@]3(C)CC[C@@H]12` the growth was -82.1% (active).

`CCOC(=O)c1c(C)c2c(n1Cc1ccccc1)CSCC2=O` gave a growth of 17% [100 µM].

Source: PubChem BioAssay (NCI)
